Screens deposited in PubChem BioAssay by Johns Hopkins Ion Channel Center.
Shown are actives, neighbours in structure and some others; about 1.6% of the full set was active somewhere.
KCNQ2 inh – rat KCNQ2 potassium channel inhibitors, primary screen, cell-based, CHO-K1, FluxOR thallium flux, B-score. 20 min; hits give low values. B-score at 10 µM. 310,000 tested, 1.1% active. AID 2156, 2009;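 active means fluorescence ratio B-score at most minus 3 library SDs, with starting brightness B-score within 2 library SDs, cut at about -5.5 in these data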
KCNQ2 pot – potentiators of rat KCNQ2 potassium channel. Potassium voltage-gated channel subfamily KQT member 2 (Rattus norvegicus), O88943. CHO-K1 KCNQ2, FluxOR thallium flux fluorescence; hits give high values. B-score at 10 µM. 310,000 tested, 0.54% active. AID 2239, 2010;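 active means fluorescence ratio B-score at least 3 SD of library B-scores, with initial fluorescence B-score within 3 of them, cut at about 5.3 in these data; same plate scores as AID 2156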;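 further: B-score of peak minus minimum over baseline fluorescence ratio after K+ and Tl+ stimulus; positive B-score means potentiation of KCNQ2 with more thallium influx and brighter signal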
Kir21 confirm – mouse Kir2.1 channel blockers, retest, confirmation, cell-based, FluxOR thallium flux, duplicate; shares compounds with KCNQ2 pot; Kir2.1-expressing cells, FluxOR thallium flux fluorescence; hits give low values; Tl flux remaining, % of negative control (hits give low values), % at 10 µM; 2,300 tested, 41% active; AID 2032, 2009;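 active means Primary-screen hit whose thallium flux fell at least 3 control SD below untreated wells in both duplicates, with normal baseline fluorescence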;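 further: 0% = blank wells without stimulus and 100% = stimulated no-compound controls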
HEK293 ctr – alters thallium flux in parental HEK293 cells, Kir2.1 counter-screen. FluxOR signal as % of negative control (100 = no effect), % at 10 µM. 2,300 tested, 19% active. shares compounds with KCNQ2 pot. FluxOR thallium flux fluorescence; 0% = unstimulated blank wells. AID 2105;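 active means dye signal at least 3 control SD above or below untreated wells in both duplicates, raw fluorescence within 3, either direction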;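 further: percent is based on the flux ratio of peak minus minimum fluorescence over baseline F0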
CHO-K1 ctr – nonspecific thallium flux increase in parental CHO-K1, confirmation, counter-screen for KCNQ2 potentiator project, cell-based, FluxOR thallium flux, duplicate; 1,200 tested, 43% active; shares compounds with KCNQ2 pot; AID 2282, 2010; activity increase over 3SD of controls, % at 10 µM; parental CHO-K1 cells, FluxOR thallium flux fluorescence; zero = vehicle mean+3SD, 100% = vehicle-minus-blank window;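 active means signal rise of at least 3 SD above the untreated control mean, in both duplicate wells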;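 further: counter screen of KCNQ2 potentiator hits so any rise reflects channel-independent effects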
KCNQ1 sel pot – human KCNQ1 channel potentiation off-target, confirmation, selectivity assay for KCNQ2 potentiator project, cell-based, CHO, FluxOR thallium flux; shares compounds with KCNQ2 pot; 1,200 tested, 28% active; AID 2283, 2010; CHO KCNQ1 stable, FluxOR thallium flux fluorescence; beyond 3SD, as % of vehicle-control signal; activation over 3SD threshold, % at 10 µM;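 active means fluorescence ratio rise of at least 3 SD of vehicle wells above their mean, in both replicate wells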;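 further: 0% = vehicle mean plus 3 SD and 100% = vehicle minus unstimulated blank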
Target sequence (P51787 whole entry, looked up): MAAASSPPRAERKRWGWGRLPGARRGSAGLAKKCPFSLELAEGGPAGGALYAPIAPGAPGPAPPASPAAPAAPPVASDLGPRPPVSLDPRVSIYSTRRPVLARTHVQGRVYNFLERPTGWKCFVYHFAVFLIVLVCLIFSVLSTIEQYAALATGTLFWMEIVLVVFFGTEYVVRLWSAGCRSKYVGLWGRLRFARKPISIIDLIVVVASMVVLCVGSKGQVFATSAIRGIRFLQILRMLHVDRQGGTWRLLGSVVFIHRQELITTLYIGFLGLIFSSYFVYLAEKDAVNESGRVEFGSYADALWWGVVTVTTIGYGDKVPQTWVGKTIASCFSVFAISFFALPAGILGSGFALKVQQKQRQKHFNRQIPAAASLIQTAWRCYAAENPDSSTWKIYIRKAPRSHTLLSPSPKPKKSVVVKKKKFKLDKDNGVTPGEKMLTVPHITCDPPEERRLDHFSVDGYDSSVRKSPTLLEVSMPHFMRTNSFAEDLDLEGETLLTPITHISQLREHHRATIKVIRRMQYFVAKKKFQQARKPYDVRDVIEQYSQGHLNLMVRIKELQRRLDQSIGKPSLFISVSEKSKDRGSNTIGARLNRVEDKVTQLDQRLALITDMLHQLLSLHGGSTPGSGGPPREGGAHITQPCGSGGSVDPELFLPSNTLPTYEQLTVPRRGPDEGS
KCNQ2 pot conf – rat KCNQ2 channel potentiators, confirmation, cell-based, CHO, FluxOR thallium flux, duplicate | shares compounds with KCNQ2 pot | CHO-KCNQ2 cells, FluxOR thallium flux fluorescence | potentiation, less the hit threshold, % at 10 µM | 1,200 tested, 68% active | AID 2287, 2010;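 active means fluorescence ratio rising 3 SD or more over the vehicle control mean in both replicates, plus primary screen hit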;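 further: peak minus minimum thallium fluorescence divided by baseline after K/Tl stimulus; 0% = vehicle mean plus 3 SD and 100% = vehicle minus unstimulated blank difference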
Kir2-1 sel – mouse Kir2.1 channel activation off-target, confirmation, selectivity assay for KCNQ2 potentiator project, cell-based, HEK293, FluxOR thallium flux. shares compounds with KCNQ2 pot. HEK293 Kir2.1, FluxOR thallium flux fluorescence. activity over 3SD threshold, % at 10 µM. 1,200 tested, 2% active. AID 2345, 2010;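 active means fluorescence ratio rise of at least 3 SD above the vehicle-control mean, seen in both replicates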;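 further: 0% = vehicle mean plus 3 SD and 100% = vehicle minus no-stimulus blank window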
KCNQ2 W236L MoA – potentiators of retigabine-insensitive KCNQ2 W236L, mechanism study for KCNQ2 potentiator project, cell-based, rat KCNQ2 W236L, CHO, automated patch clamp; shares compounds with KCNQ2 pot; automated patch clamp current; current increase over 3SD of negative controls (%), hits give high values, % at 25 µM; 940 tested, 10% active;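 active means current increase at least 3 SD of the untreated controls above them in both duplicate recordings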
Starred values were filed as active, the others as inactive; i = inactive; nt = no result shown; + = active, no number.

SMILES	KCNQ2 inh	KCNQ2 pot	Kir21 confirm	HEK293 ctr	others
CCc1c(C2(O)CCCCC2)[nH]c2ccc(C#N)cc12	i	1.91	nt	nt
CCN(c1nc(N)c(C(=O)N=C(N)N)nc1Cl)C(C)C	i	5.33*	41.5%*	i	CHO-K1 ctr=9.8*;KCNQ1 sel pot=-9.2;KCNQ2 pot conf=-2.2;Kir2-1 sel=-93.6;KCNQ2 W236L MoA=i
Cc1ccc(C)c(NC(=S)NNC(=O)c2csc3c2CCC(C)C3)c1 (configuration not stated)	i	6.62*	i	171.0%*	CHO-K1 ctr=-19.0;KCNQ1 sel pot=-32.6;KCNQ2 pot conf=-4.5;Kir2-1 sel=-39.9;KCNQ2 W236L MoA=i
CCCn1c(C)nc2c(c1=O)c1nc3ccccc3nc1n2CCC1=CCCCC1	i	nt	nt	nt
Cc1cccc(OCC(O)Cn2c(=N)n(CCN3CCCCC3)c3ccccc32)c1 (configuration not stated)	i	nt	nt	nt
Nc1ncc([N+](=O)[O-])cc1S(=O)(=O)c1ccccc1	i	0.05	nt	nt
Cc1cc(C)nc(N2CCC(C(=O)NNC(=O)c3ccc(Cl)cc3)CC2)n1	i	nt	nt	nt
CN1C(CC(=O)Nc2ccc(Cl)cc2Cl)c2ccccc2CC1(C)C (configuration not stated)	i	nt	nt	nt
S=c1[nH]nc(-c2ccncc2)n1/N=C/c1cn(-c2ccccc2)nc1-c1ccccc1	i	nt	nt	nt
COc1cc(/C=C/c2ccc3cccc(O)c3n2)ccc1O	i	16.7*	i	141.5%*	CHO-K1 ctr=7.5*;KCNQ1 sel pot=35.1*;KCNQ2 pot conf=12.3*;Kir2-1 sel=-36.9;KCNQ2 W236L MoA=i
COc1cc2ccc3c(CCN(C)C)cc(OC)c(OC)c3c2cc1OC	i	1.34	nt	nt
O=[N+]([O-])c1ccccc1S(=O)(=O)N1CCN(C2CCN(Cc3ccccc3)CC2)CC1	i	nt	nt	nt
COC(C(=O)Nc1ccnn1C1CCN(Cc2ccccn2)CC1)c1ccccc1 (configuration not stated)	i	nt	nt	nt
O=C(CSc1nc2[nH]ncc2c(=O)[nH]1)Nc1ccc(Cl)cc1	i	0.52	nt	nt
COc1cc(/C=C/C(=O)Nc2cc(S(=O)(=O)N3CCOCC3)ccc2N2CCCC2)cc(OC)c1OC	i	nt	nt	nt
COc1ccc(CC(=O)Nc2nn(C)c3nc4c(C)cccc4cc23)cc1	i	nt	nt	nt
O=C(COC(=O)C1CCC(=O)N1)Nc1ccc(Oc2ccccc2)cc1 (configuration not stated)	i	7.61*	i	i	CHO-K1 ctr=2.8*;KCNQ1 sel pot=-28.0;KCNQ2 pot conf=-13.2;Kir2-1 sel=-30.8
c1ccc(CCNc2ccnc3cc4ccccc4cc23)cc1	i	0.82	i	i
CCN(Cc1ccccc1)Cc1ccc(OCc2ccccc2)c(OC)c1	i	nt	nt	nt
COc1ccc(OC)c(C(=O)c2c(C)oc3cc([N+](=O)[O-])c(O)c([N+](=O)[O-])c23)c1	i	0.84	nt	nt
Cc1nnc(NC(=O)c2nc(S(=O)(=O)Cc3ccccc3C)ncc2Cl)s1	i	11.9*	i	i	CHO-K1 ctr=-14.4;KCNQ1 sel pot=62.4*;KCNQ2 pot conf=77.0*;Kir2-1 sel=-41.4;KCNQ2 W236L MoA=35.3%*
CCOC(=O)N1CCC(NC(=O)c2ccccc2C(=O)O)CC1	i	0.54	nt	nt
Cc1cc(C(F)(F)F)nc(SCC(=O)NC2CC3CCC2C3)n1 (configuration not stated)	i	6.01*	nt	nt	CHO-K1 ctr=-12.8;KCNQ1 sel pot=-11.4;KCNQ2 pot conf=43.4*;Kir2-1 sel=-53.6;KCNQ2 W236L MoA=i
